Test results from the supplement of paper PMC12350171.
Where a name gives a salt, the structure may show the parent alone.

Test system: P. vulgatus RND KO
Test: growth AUC normalised to DMSO control (median) (fraction of control); higher = less growth inhibition, active = hit call of the paper
Settings: 20 µM;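 active = normalised median growth AUC below 0.1 of DMSO control; inactive = AUC 0.1 or higher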
Method in brief: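 In 96-well plates of mGAM seeded at OD578 0.01, strains that had been passaged twice overnight without oxygen were exposed to approved-drug library compounds at 20 μM with 1% DMSO. Hourly OD578 readings were taken for 24 h in an anaerobic incubator. The trapezoidal-rule area under the curve, with curves truncated at entry into stationary phase, was expressed relative to same-plate vehicle wells as the median of three biological replicates.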
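Further: active when median AUC fell below 0.1.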

| SMILES | growth AUC normalised to DMSO control |
| --- | --- |
| CN(C)[C@@H]1C(=O)C(C(N)=O)=C(O)[C@@]2(O)C(=O)C3=C(O)c4c(O)cccc4[C@@](C)(O)[C@H]3C[C@@H]12 [Tetracycline hydrochloride] | 0.0124 (active) |
| CC(Cc1ccc(O)cc1)NCC(O)c1cc(O)cc(O)c1 (centres undefined) [Fenoterol hydrobromide] | 1.03 (inactive) |
| Clc1ccc(C(OCCN2CCCCC2)c2ccccc2)cc1 (centres undefined) [Cloperastine hydrochloride] | 1.01 (inactive) |
| CC(O)(CS(=O)(=O)c1ccc(F)cc1)C(=O)Nc1ccc(C#N)c(C(F)(F)F)c1 (centres undefined) [Bicalutamide] | 0.982 (inactive) |
| CCN(C(C)=O)c1cccc(-c2ccnc3c(C#N)cnn23)c1 [Zaleplon] | 1 (inactive) |
| NCCCNCCSP(=O)(O)O [Amifostine] | 1.02 (inactive) |
| C[C@]12COC(=O)C[C@@H]1CC[C@@H]1[C@@H]2CC[C@@]2(C)[C@H]1CC[C@]2(C)O [Oxandrolone] | 1.03 (inactive) |
| Oc1cc(Cl)ccc1Oc1ccc(Cl)cc1Cl [Triclosan] | 0.462 (inactive) |
| C=CCN1CC[C@]23c4c5ccc(O)c4O[C@H]2C(=O)CC[C@@]3(O)[C@H]1C5 [Naloxone hydrochloride] | 1.03 (inactive) |
| CC(=O)OCC(=O)[C@H]1CC[C@H]2[C@@H]3CC[C@H]4C[C@H](O)CC[C@]4(C)[C@H]3C(=O)C[C@]12C [Alfadolone acetate] | 1.04 (inactive) |
| S=C(NC1CCCCC1)N1CCC(c2cnc[nH]2)CC1 [Thioperamide maleate] | 1 (inactive) |
| CN1CCN(C(=O)OC2c3nccnc3C(=O)N2c2ccc(Cl)cn2)CC1 (centres undefined) [Zopiclone] | 0.999 (inactive) |
| CN1C(=O)CCS(=O)(=O)C1c1ccc(Cl)cc1 (centres undefined) [Chlormezanone] | 1.03 (inactive) |
| CN(C)[C@@H]1C(=O)C(C(N)=O)=C(O)[C@@]2(O)C(=O)C3=C(O)c4c(O)cccc4[C@@](C)(O)[C@H]3[C@H](O)[C@@H]12 [Oxytetracycline dihydrate] | 0.00913 (active) |
| N[C@@H]1C[C@H]1c1ccccc1 [Tranylcypromine hydrochloride] | 1.01 (inactive) |
| NC(=O)C[S+]([O-])C(c1ccccc1)c1ccccc1 (centres undefined) [Modafinil] | 1 (inactive) |
| COc1ccc(C(=O)N2CCCC2=O)cc1 [Aniracetam] | 0.996 (inactive) |
| C[C@]12CCC(=O)C(O)=C1CC[C@@H]1[C@@H]2CC[C@]2(C)C(=O)CC[C@@H]12 [Formestane] | 0.976 (inactive) |
| CCC(=O)O[C@H]1CC[C@H]2[C@@H]3CCC4=CC(=O)CC[C@]4(C)[C@H]3CC[C@]12C [Testosterone propionate] | 1 (inactive) |
| CCNCC(O)c1cccc(O)c1 (centres undefined) [Etilefrine hydrochloride] | 0.997 (inactive) |

| SMILES | growth AUC normalised to DMSO control |
| --- | --- |
| CC(=O)OC1CN2CCC1CC2 (centres undefined) [Aceclidine hydrochloride] | 0.994 (inactive) |
| CN1[C@@H]2CC[C@H]1C[C@@H](OC1c3ccccc3CCc3ccccc31)C2 [Deptropine citrate] | 0.941 (inactive) |
| NC(=O)CN1CCCC1=O [Piracetam] | 0.989 (inactive) |
| CC(=O)[C@H]1CC[C@H]2[C@@H]3CC[C@H]4C[C@H](O)CC[C@]4(C)[C@H]3C(=O)C[C@]12C [Alfaxalone] | 0.996 (inactive) |
| CCC1(c2ccc(N)cc2)CCC(=O)NC1=O (centres undefined) [Glutethimide, para-amino] | 1.02 (inactive) |
| COc1ccc(Cc2nccc3cc(OC)c(OC)cc23)cc1OC [Papaverine hydrochloride] | 0.997 (inactive) |
| C[C@]12Cc3c[nH]nc3C[C@@H]1CC[C@@H]1[C@@H]2CC[C@@]2(C)[C@H]1CC[C@]2(C)O [Stanozolol] | 0.959 (inactive) |
| O=c1[nH]c2ccccc2n1C1CCN(CCCC(c2ccc(F)cc2)c2ccc(F)cc2)CC1 [Pimozide] | 1.14 (inactive) |
| CN1CCC2(C)c3cc(O)ccc3N(C)C12 (single isomer, unassigned; (-)) [(-) Eseroline fumarate salt] | 0.979 (inactive) |
| CC[C@@H](CO)NC(=O)[C@@H]1C=C2c3cccc4[nH]cc(c34)C[C@H]2N(C)C1 [Methylergometrine maleate] | 0.975 (inactive) |
| COc1ccc2c(c1)[C@]13CCCC[C@@H]1[C@H](C2)N(C)CC3 [Dextromethorphan hydrobromide monohydrate] | 1.02 (inactive) |
| O=P1(N(CCCl)CCCl)NCCCO1 (centres undefined) [Cyclophosphamide] | 0.998 (inactive) |
| CN1C[C@H](CNC(=O)OCc2ccccc2)C[C@@H]2c3cccc4c3c(cn4C)C[C@H]21 [Metergoline] | 0.886 (inactive) |
| O=[N+]([O-])O[C@H]1CO[C@H]2[C@@H]1OC[C@H]2O[N+](=O)[O-] [Isosorbide dinitrate] | 0.94 (inactive) |
| CCC(=O)O[C@@](Cc1ccccc1)(c1ccccc1)[C@@H](C)CN(C)C [Levopropoxyphene napsylate] | 1.03 (inactive) |
| CCCC[N+]1(C)[C@@H]2C[C@@H](OC(=O)[C@H](CO)c3ccccc3)C[C@H]1[C@@H]1O[C@@H]12 (some centres undefined) [N-Butylscopolammonium bromide] | 1 (inactive) |
| C[C@]12CC[C@H](O)C[C@H]1CC[C@@H]1[C@@H]2C[C@@H](O)[C@]2(C)[C@@H](C3=CC(=O)OC3)CC[C@]12O [Digoxigenin] | 0.998 (inactive) |
| OC(c1ccccc1)(c1ccccc1)C1CCNCC1 [Azacyclonol] | 1 (inactive) |
| CN1[C@@H]2C[C@@H](OC(=O)[C@H](CO)c3ccccc3)C[C@H]1[C@@H]1O[C@@H]12 [Scopolamine hydrochloride] | 1.03 (inactive) |
